Source: PubChem BioAssay AID1489 (National Center for Advancing Translational Sciences (NCATS), 2009)
Inconclusive results are not listed. A number with no mark means an inactive call. Active and inactive are the calls of the source. The call rests on the fitted dose curve; in most records, active means well fitted antagonist curve with a large enough effect in the main read-out, with a control signal flat; inconclusive means small, poorly fitted or top-dose-only effect; inactive means no such curve, though single readings can be large or run the other way.

The molecules below were run against Neuropeptide S receptor (Homo sapiens) (UniProt Q6W5P4) (assay: Confirmation Concentration-Response Assay for Antagonists of the Neuropeptide S Receptor: Calcium Signal Transduction). Settings: CHO-NPSR cells, NPS-induced calcium flux, FDSS; series mostly up to 19.3 µM; activity change, negative = inhibition: at the top concentration.
Sequence of Neuropeptide S receptor (Homo sapiens) (Q6W5P4 whole entry, looked up): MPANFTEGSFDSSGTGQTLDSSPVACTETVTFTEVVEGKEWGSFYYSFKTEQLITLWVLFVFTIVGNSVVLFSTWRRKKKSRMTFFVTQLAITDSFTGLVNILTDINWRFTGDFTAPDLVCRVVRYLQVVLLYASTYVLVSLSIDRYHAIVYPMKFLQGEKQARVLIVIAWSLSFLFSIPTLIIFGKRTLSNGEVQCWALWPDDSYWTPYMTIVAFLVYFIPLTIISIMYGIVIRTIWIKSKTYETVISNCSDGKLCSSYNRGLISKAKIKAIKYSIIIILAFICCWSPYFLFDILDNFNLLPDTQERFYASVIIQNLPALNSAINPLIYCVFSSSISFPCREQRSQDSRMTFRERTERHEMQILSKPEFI
Excerpt: NIH Chemical Genomics Center [NCGC] NIH Molecular Libraries Probe Production centers Network [MLPCN] MLPCN Grant: X01-DA026210-01 Assay Submitter (PI): Heilig, Markus Alexander NCGC Assay Overview: Neuropeptide S receptor (NPSR), previously known as GPR154, is a recently de-orphanized G protein coupled receptor. Its endogenous ligand is the 20 amino acids peptide Neuropeptide S (NPS). […] NPS and its receptor are found in various tissues. Specifically they are highly expressed in brain areas that have been implicated in modulation of arousal, stress and anxiety. Central administration of NPS in mice produces an unusual profile of activity by inducing wakefulness and arousal, while at the same time suppressing anxiety. Therefore, NPSR may represent a novel drug target for the treatment of sleep and anxiety disorders. To identify NPSR antagonists, we developed a cell-based assay with transfected NPS receptor. NPS can stimulate the production of cAMP as well as release intracellular calcium in Chinese hamster ovary cells stably expressing NPS receptor. This change in intracellular calcium can be detected using a calcium indicator dye on a calcium imaging plate reader system (FDSS).
NCGC Assay Protocol Summary: A Chinese hamster ovary (CHO) cell line stably expressing the NPS receptor (CHO-NPSR) was obtained from Dr. Heilig lab at NIAAA and maintained in F-12 Kaighn's media (Invitrogen, Carlsbad, CA, 21127) supplemented with 10 % FBS, 100 units/ml penicillin, 100 ug/ml streptomycin and 250 ug/ml geneticin at 37C, 5% CO2 in a humidified atmosphere. Before the assay, aliquots of cells were frozen and stored at -135C. The assay was performed on a FDSS-7000 kinetic plate reader in 1536-well format. For both agonist (1-220s) and antagonist (221-400s) phases, the maximums of kinetic fluorescence responses were converted separately into text files using the instrument's software data export utility. Data for agonist response were normalized to the controls for basal activity (DMSO only) and 100% activation (NPS). […] AC50 values were determined from concentration-response data modeled with the standard Hill equation. NPS 1536-well FDSS assay protocol: (1) Frozen CHO-NPSR cells were thaw, washed once with fresh media and resuspended in F-12 Kaighn's media supplemented with 10 % FBS, 100 units/ml penicillin and 100 ug/ml streptomycin. Cells were plated at 3 ul/well (1200 cells) to black, clear-bottom, tissue-culture treated 1536-well plates, and then cultured at 37C, 5 % CO2 for 16 to 30 hours. (2) Add 3 ul of calcium dye (from High Performance PBX Calcium Assay Kit, BD Biosciences). The calcium dye was prepared according to the manufactory's instruction. (3) Incubation at 37C, 5 % CO2 for 60 to 120 min. (4) Load plates to FDSS-7000. The following steps were performed on FDSS-7000. (5) Record fluorescent background (Ex 480 nm, Em 520-560 nm) for 10 s. (6) Add 23 nl/well of compound in DMSO solution. The final titration for each compound was between 0.6 nM and 46 uM. Record agonist response for 210 s. (7) Add 2 ul of stimulation reagent (1X HBSS buffer, 0.1% BSA, 60 nM NPS). Record antagonist response for 140 s. Keywords: MLSMR, MLPCN, NIH Roadmap, qHTS, NCGC, NPS, Neuropeptide S Antagonists

First: COCCCn1cnc2c(c1=O)c1nc3ccccc3nc1n2CCc1ccccc1
Second: C=CCn1c(SCCN2C(=O)c3ccccc3C2=O)nc2scc(-c3ccccc3)c2c1=O
The “activity change, negative = inhibition” value of the first is higher: 9.86% for the first, -9.23% for the second.

First: CCCCOc1ccc(OCCCN2CCOCC2)cc1
Second: O=C(NCCCN1CCOCC1)c1cc2c(=O)[nH]c3ccccc3c2s1
The “activity change, negative = inhibition” value of the first is lower: 2.69% for the first, 4.7% for the second.

Going from `O=C(/C=C/c1ccco1)NC(=S)Nc1nc(-c2ccc3ccccc3c2)cs1` to `O=C(CSc1n[nH]c(-c2cccnc2)n1)Nc1ccnc2ccccc12`, the “activity change, negative = inhibition” value falls from 4.33% to -2.97%.

Compared with `N#Cc1cnn(-c2ncnc3sc4c(c23)CCCC4)c1N`, `CC1CCCc2sc3nc(N4CCN(CCO)CC4)n4ncnc4c3c21` (stereo not given) is higher in “activity change, negative = inhibition” value: -17.2% for the first, 17.5% for the second.

Compared with `CCCN1C(=O)/C(=C\C=C2/C=CN(CC)c3ccccc32)SC1=S`, `Cc1ccc(/C=C2\SC(=S)N(CC(=O)Nc3ncc(Cc4ccccc4Cl)s3)C2=O)cc1` is higher in “activity change, negative = inhibition” value: -24.1% for the first, -2.64% for the second.

Going from `O=C(c1ccccc1-c1nc2ccccc2[nH]1)N1CCCCC1` to `O=C(O)C1CCN(c2nc(-c3ccccc3)nc3c2oc2ccccc23)CC1`, the “activity change, negative = inhibition” value rises from -21.1% to -15.4%.

Going from `O=c1cc(CNCCCO)c2ccccc2[nH]1` to `O=C(O)CCCCCNc1nc(=S)[nH]c2ccccc12`, the “activity change, negative = inhibition” value rises from -1.54% to -0.723%.

First: CC1(C)Cc2c(c(N3CCOCC3)nc3sc4c(NCC5CCCO5)nnnc4c23)CS1 (stereo not given)
Second: CCn1cc(C(=O)NCC2CCCO2)c(=O)c2cc(S(=O)(=O)N3CCCCCC3)ccc21 (stereo not given)
The “activity change, negative = inhibition” value of the first is lower: -40.4% for the first, 15% for the second.

First: N#CC(C#N)=c1ccc2c(c1)NC1(CCCCC1)N=2
Second: O=C1Nc2ccc(S(=O)(=O)N3CCCC3C(=O)O)c3cccc1c23 (stereo not given)
The “activity change, negative = inhibition” value of the first is higher: -13.1% for the first, -13.6% for the second.

First: Cc1ccc(Nc2cc(C)nn2-c2nc(C)cc(C)n2)cc1
Second: Cc1cc(C)n(-c2nc(NC(C)C)nc(NC(C)C)n2)n1
The “activity change, negative = inhibition” value of the first is lower: 24.7% for the first, 29% for the second.

Going from `CN(C)c1ccc(N=Cc2ccco2)cc1` to `CN(C)c1ccc(N2CN=C3SCC(=O)N3C2)cc1`, the “activity change, negative = inhibition” value rises from -23.3% to 10.4%.

First: c1ccc(-c2ccc(-c3nc(-c4cccnc4)no3)cc2)cc1
Second: C(=N\Nc1nc(-c2ccccn2)nc2ccccc12)/c1ccccc1
The “activity change, negative = inhibition” value of the first is lower: -15.9% for the first, 1.74% for the second.

First: C=CCNC(=O)/C(C#N)=C/c1cn(-c2ccccc2)nc1-c1ccc(OC)c([N+](=O)[O-])c1
Second: O=[N+]([O-])c1ccc(-c2nc(C(Cl)Cl)c3ccccc3n2)cc1
The “activity change, negative = inhibition” value of the first is higher: -2.88% for the first, -23.4% for the second.

Compared with `CN(C)c1nc(=Nc2cccc(Cl)c2)ss1`, `CN(CC(=O)NCc1ccc(F)cc1)S(=O)(=O)c1cccc2nsnc12` is higher in “activity change, negative = inhibition” value: 5.52% for the first, 7.19% for the second.

First: C(=C\c1ccccc1)/C=N/N1CCN(c2ccccn2)CC1
Second: S=C(Nc1ccccc1)Nc1nccs1
The “activity change, negative = inhibition” value of the first is lower: -11.5% for the first, 23.7% for the second.

Going from `CC1(C)O[C@@H]2C[C@H]3[C@@H]4C[C@H](F)C5=CC(=O)CC[C@]5(C)[C@H]4[C@@H](O)C[C@]3(C)[C@]2(C(=O)CO)O1` to `Cn1c(C(=O)NCCN2CCc3ccccc3C2)cc2c(=O)[nH]c3ccccc3c21`, the “activity change, negative = inhibition” value falls from 34.2% to 3.7%.

First: NC(=S)N/N=C/c1ncc(C(F)(F)F)cc1Cl
Second: CC(=O)c1sc(-c2ccccc2)cc1NS(=O)(=O)c1ccccc1
The “activity change, negative = inhibition” value of the first is lower: -1.3% for the first, 19.9% for the second.

With `CCOC(=O)c1cnc(-n2nc(C)cc2C)nc1NC1CCCC1` the Potency was 2.82 µM (active).
For `COc1ccc(C2c3c(ncn(CCN4CCOCC4)c3=N)Oc3ccc4ccccc4c32)cc1OC` (stereo not given), the Potency was 1.58 µM (active).
In the case of `COc1ccc(N=C2S/C(=C\c3ccc(N4CCOCC4)o3)C(=O)N2CCc2c[nH]c3ccccc23)cc1`, the Potency is reported as 2.24 µM (active).
For `CS(=O)(=O)c1nc(-c2ccccc2)cc(C(F)(F)F)n1`, the Potency was 7.94 µM (active).
With `CC1CCCCN1S(=O)(=O)c1ccc(C(=O)Nc2sccc2C(N)=O)cc1` (stereo not given) the Potency was 12.6 µM (active).
`Cc1ccc(-c2ccc(/C=C3\C(=O)ON=C3c3ccccc3)o2)c([N+](=O)[O-])c1` was tested, and the Potency was 2.82 µM (active).
